# “And” between values parts separate entries of the source, which are not always exact repeats. Identical values can stand only once. Inconclusive results are not listed. Entries that show only a call come without a potency. The source made the active and inactive calls. Calls follow the shape of the dose curve; as a rule, active = well fitted curve in the direction sought with a large enough effect; inconclusive = small, poorly fitted or top-dose-only effect, or another doubt; inactive = no such curve, though single readings can be large; an effect the other way counts as inactive or inconclusive.
# Key:
# [1] = qHTS of pediatric cancer cell lines to identify multiple opportunities for drug repurposing: Primary screen for A673 cells (AID 1347092); also: nearly all actives have a fitted effect of over 45% in size
# In short: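 A673 cells (500-1,000 cells/well) were treated 48 hours at 37 degrees C with compounds at 11-point (0.78 nM to 46 µM) or 8-point (0.59 nM to 46 µM) dilutions. Viability read by CellTiter-Glo luminescence; concentration-response curves fitted.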
# [2] = qHTS of pediatric cancer cell lines to identify multiple opportunities for drug repurposing: Primary screen for SK-N-MC cells (AID 1347093)
# In short: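 Metabolically active cells were quantified by ATP-dependent luminescence (CellTiter-Glo, 15 min at room temperature) following 48 h treatment. Cells had been plated at 500-1,000 per well and settled for 5 h beforehand.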
# [3] = qHTS of pediatric cancer cell lines to identify multiple opportunities for drug repurposing: Primary screen for BT-37 cells (AID 1347094)
# In short: (§1)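 Plated cells (500-1,000 per well, growth media) were allowed to settle for 5 hours, treated with compound dilutions for 48 hours, then lysed with CellTiter-Glo for 15 min at room temperature before luminescence reading.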
# [4] = qHTS of pediatric cancer cell lines to identify multiple opportunities for drug repurposing: Primary screen for NB-EBc1 cells (AID 1347095)
# In short: as §1
# [5] = qHTS of pediatric cancer cell lines to identify multiple opportunities for drug repurposing: Primary screen for Saos-2 cells (AID 1347097); also: nearly all actives have a fitted effect of over 40% in size
# In short: as §1
# [6] = qHTS of pediatric cancer cell lines to identify multiple opportunities for drug repurposing: Primary screen for NB1643 cells (AID 1347099); also: nearly all actives have a fitted effect of over 50% in size
# In short: as §1
# [7] = qHTS of pediatric cancer cell lines to identify multiple opportunities for drug repurposing: Primary screen for LAN-5 cells (AID 1347100)
# In short: (§2)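 Cells (500-1,000/well) rested 5 h, then received compounds for 48 h; metabolically active cells were measured by CellTiter-Glo luminescence. Final concentrations spanned up to 46 µM (MIPE, 11-point) or 0.59 nM-46 µM (NPC, 8-point) in primary screens, 11-point in follow-ups.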
# [8] = qHTS of pediatric cancer cell lines to identify multiple opportunities for drug repurposing: Primary screen for U-2 OS cells (AID 1347096); also: nearly all actives have a fitted effect of over 50% in size
# In short: as §2
# [9] = qHTS of pediatric cancer cell lines to identify multiple opportunities for drug repurposing: Primary screen for SK-N-SH cells (AID 1347098); also: nearly all actives have a fitted effect of over 65% in size
# In short: as §2
# [10] = qHTS of pediatric cancer cell lines to identify multiple opportunities for drug repurposing: Primary screen for SJ-GBM2 cells (AID 1347091)
# In short: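 Cell viability, CellTiter-Glo luminescence; 500-1,000 cells/well, 8- or 11-point titration, 48 h compound exposure at 37 degrees C, 5% CO2. Controls: DMSO neutral, bortezomib 2.3 µM final as positive.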
# Potency is read from the fitted curve at half-maximal effect.
Compound,Potency [1],Potency [2],Potency [3],Potency [4],Potency [5],Potency [6],Potency [7],Potency [8],Potency [9],Potency [10]
CC[C@]1(O)C[C@@H]2CN(CCc3c([nH]c4ccccc34)[C@@](C(=O)OC)(c3cc4c(cc3OC)N(C)[C@H]3[C@@](O)(C(=O)OC)[C@H](OC(C)=O)[C@]5(CC)C=CCN6CC[C@]43[C@@H]65)C2)C1,21.1 nM (active) and 133 nM (active),33.5 nM (active) and 106 nM (active),43.7 nM (active) and 174 nM (active),0.188 µM (active),42.2 nM (active) and 168 nM (active),1.33 µM (active),0.133 µM (active),,,
COc1ccc(-c2cc(=O)c3c(O)cc(O)cc3o2)cc1O,4.69 µM (active),2.64 µM (active),21.7 µM (active),11.8 µM (active),18.7 µM (active),4.69 µM (active),7.43 µM (active),inactive,24.1 µM (active),
O=C(O)c1cc(O)c2c(c1)C(=O)c1cccc(O)c1C2=O,inactive,19.1 µM (active),inactive,38.2 µM (active),,,inactive,inactive,inactive,
Nc1nc(F)nc2c1ncn2[C@@H]1O[C@H](COP(=O)(O)O)[C@@H](O)[C@H]1O,14.8 µM (active),0.264 µM (active),15.3 µM (active),0.935 µM (active),0.743 µM (active),16.6 µM (active),,inactive,,
CC1=C(/C=C/C(C)=C/C=C/C(C)=C/C(=O)Nc2ccc(O)cc2)C(C)(C)CCC1,6.68 µM (active),6.68 µM (active),15.5 µM (active),,23.7 µM (active),,,26.6 µM (active),,
CC1(C)O[C@H]2C[C@@H]3[C@H]4CCC5=CC(=O)C=C[C@]5(C)[C@@]4(F)[C@@H](O)C[C@]3(C)[C@]2(C(=O)CO)O1,3.72 µM (active),8.33 µM (active),13.7 µM (active),2.35 µM (active),inactive,14.8 µM (active),7.43 µM (active),inactive,inactive,
CN1C[C@H]2c3ccccc3Oc3ccc(Cl)cc3[C@@H]2C1,inactive,inactive,inactive,inactive,inactive,inactive,inactive,inactive,inactive,
CC(C)(C)OC(=O)N[C@H]1CCCCCC=C[C@@H]2C[C@@]2(C(=O)NS(=O)(=O)C2CC2)NC(=O)[C@@H]2C[C@@H](OC(=O)N3Cc4cccc(F)c4C3)CN2C1=O,inactive,29.6 µM (active),inactive,inactive,,inactive,inactive,inactive,inactive,
CC[C@]1(O)C[C@@H]2CN(CCc3c([nH]c4ccccc34)[C@@](C(=O)OC)(c3cc4c(cc3OC)N(C=O)[C@@H]3C45CCN4CC=C[C@](CC)([C@H]45)[C@@H](OC(C)=O)[C@]3(O)C(=O)OC)C2)C1 (stereo not given in full),11.8 µM (active),20.9 µM (active),inactive,,inactive,,inactive,inactive,,
O=C(NCc1ccccc1)c1csc(Nc2ccncn2)n1,23.5 µM (active),20.9 µM (active),17.2 µM (active),14.8 µM (active),11.8 µM (active),13.2 µM (active),13.2 µM (active),,,
O=c1[nH]cnc2c1ncn2[C@H]1CC[C@@H](CO)O1,29.6 µM (active),9.35 µM (active),inactive,inactive,inactive,,inactive,inactive,,
Cc1nc(N)sc1-c1ccnc(Nc2ccc(N3CCOCC3)cc2)n1,9.35 µM (active),1.05 µM (active),24.3 µM (active),23.5 µM (active),11.8 µM (active),9.35 µM (active),0.332 µM (active),18.7 µM (active),6.81 µM (active),
O=C(O)c1ccc(-c2cc3cccnc3c(-c3ccc4nonc4c3)n2)cc1,18.7 µM (active),3.32 µM (active),24.3 µM (active),,,,20.9 µM (active),inactive,,
O=C(O)c1ccccc1C(=O)Nc1ccc(-c2ccccc2)cc1,inactive,inactive,inactive,inactive,inactive,inactive,inactive,inactive,,
CCNc1cc(NC2CCC(O)CC2)nc(Nc2ccc3c(ccn3Cc3ccccc3)c2)n1 (stereo not given),29.6 µM (active),,,,,,,,,
COc1ccc2cc(-c3nc(-c4ccc(S(C)=O)cc4)[nH]c3-c3ccncc3)ccc2c1 (stereo not given),,,,,inactive,,,inactive,,14.8 µM (active)
COc1ccc(-c2coc3cc(O)ccc3c2=O)cc1,inactive,inactive,inactive,inactive,inactive,inactive,inactive,inactive,inactive,
O=C(O)CCc1nc(-c2ccccc2)c(-c2ccccc2)o1,inactive,inactive,inactive,inactive,inactive,inactive,inactive,inactive,inactive,
CCN(CC)CCOc1ccc(C(=C(Cl)c2ccccc2)c2ccccc2)cc1,29.6 µM (active),14.8 µM (active),inactive,inactive,,,,inactive,,

Compound,Potency [1],Potency [2],Potency [3],Potency [4],Potency [5],Potency [6],Potency [7],Potency [8],Potency [9],Potency [10]
CC(C)(C)c1ccc(C(O)CCCN2CCC(C(O)(c3ccccc3)c3ccccc3)CC2)cc1 (stereo not given),inactive,inactive,inactive,inactive,inactive,inactive,,,,
CCN(CC)CCOC(=O)c1ccc(N)cc1,inactive,inactive,inactive,inactive,inactive,inactive,inactive,,inactive,
CCOC(=O)O[C@]1(C(=O)OCCl)CC[C@@H]2[C@H]3CCC4=CC(=O)C=C[C@]4(C)[C@@H]3[C@@H](O)C[C@@]21C,inactive,inactive,inactive,inactive,inactive,inactive,inactive,inactive,inactive,
O=C1C[C@@H](c2ccc(O)cc2)Oc2cc(O)cc(O)c21,inactive,inactive,inactive,inactive,,inactive,inactive,inactive,inactive,
CC(=O)Oc1cc2c(s1)CCN(C(C(=O)C1CC1)c1ccccc1F)C2 (stereo not given),1.48 µM (active),1.32 µM (active),1.09 µM (active),3.72 µM (active),,,,,,
CC1(C)CCC[C@@]2(C)[C@@H]1CC[C@@]1(C)OC(=O)C[C@H]21,inactive,8.33 µM (active),inactive,inactive,,inactive,inactive,inactive,inactive,
CO[C@H]1C(=O)[C@]2(C)[C@@H](OC)C[C@H]3OC[C@@]3(OC(C)=O)[C@H]2[C@H](OC(=O)c2ccccc2)[C@]2(O)C[C@H](OC(=O)[C@H](O)[C@@H](NC(=O)OC(C)(C)C)c3ccccc3)C(C)=C1C2(C)C,0.001 µM (active),29.6 µM (active),,,0.001 µM (active),inactive,0.001 µM (active),,inactive,
C=CCc1ccc(O)c(-c2ccc(O)c(CC=C)c2)c1,23.5 µM (active),23.5 µM (active),,inactive,18.7 µM (active),inactive,,,,
CS(=O)c1ccc(-c2nc(-c3ccc(F)cc3)c(-c3ccncc3)[nH]2)cc1 (stereo not given),34 µM (active),8.55 µM (active),17.7 µM (active),,10.8 µM (active),,,,,
N#Cc1ccc(NC(=O)Nc2ccccc2Br)c2n[nH]nc12,23.5 µM (active),26.4 µM (active),,,inactive,,26.4 µM (active),inactive,,
CC(C)OC(=O)C(C)(C)Oc1ccc(C(=O)c2ccc(Cl)cc2)cc1,inactive,20.9 µM (active),,,inactive,,inactive,inactive,inactive,
CCCNC(=O)NS(=O)(=O)c1ccc(Cl)cc1,inactive,,inactive,inactive,inactive,inactive,inactive,inactive,inactive,
CO[C@H]1C[C@@H]2CC[C@@H](C)[C@@](O)(O2)C(=O)C(=O)N2CCCC[C@@H]2C(=O)O[C@H]([C@@H](C)C[C@@H]2CC[C@H](O)[C@H](OC)C2)CC(=O)[C@H](C)C=C(C)[C@@H](O)[C@@H](OC)C(=O)[C@H](C)C[C@H](C)C=CC=CC=C1C,inactive,,,,inactive,,,inactive,inactive,
COC(=O)C1=CO[C@@H](O)[C@@H]2C(CO)=CC[C@@H]12,inactive,29.6 µM (active),inactive,,inactive,,20.9 µM (active),,,
O=C(Nc1ccccc1-c1cn2c(CN3CCNCC3)csc2n1)c1cnc2ccccc2n1,18.7 µM (active),,27.3 µM (active),inactive,,13.2 µM (active),20.9 µM (active),inactive,inactive,
O=c1cc(-c2ccccc2)oc2cc(O)c(O)c(O)c12,inactive,inactive,,inactive,18.7 µM (active),inactive,,,inactive,
CCOC(CN1C(=O)[C@](CC(=O)Nc2ccc(C)cc2)(NC(=O)Nc2ccc(C)cc2)c2ccccc21)OCC,29.6 µM (active),11.8 µM (active),,,,16.6 µM (active),,inactive,inactive,
CC(C)(Cc1ccc2ccccc2c1)NC[C@@H](O)COc1cccc(Cl)c1C#N,14.8 µM (active),,19.3 µM (active),2.35 µM (active),inactive,,18.7 µM (active),,24.1 µM (active),

# — PubChem BioAssay (NCATS)
